# From PubChem BioAssay (NCI)
# The panel holds about 83,000 compounds, 20% with a hit somewhere; the sample as a whole holds those more often.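 The endpoint reported here, percent growth, reads 100 for growth as untreated, 0 for no net growth and -100 for all cells dead.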 A number with no mark means an inactive call. Active and inactive are the calls of the source. The calls were made as follows: active = growth percent below 10; inactive = the rest.
# Test system: A498 renal
# Experiment: NCI-60 one-dose screen, 48 h (100 = growth as untreated, 0 = no growth, -100 = all killed)
# Conditions: 10 µM unless noted
row,Compound,growth
1,C/C(=N/Nc1nc2ccccc2n1C)c1ccccn1,-29.8% (active)
2,Cc1nc2sc(C(=O)Nc3cccc4ccccc34)c(N)c2cc1C(C)O (configuration not stated),24.2%
3,N#Cc1c(-c2ccc(F)cc2)c(C#N)c2c(C#N)c(N)nn2c1N,93.7%
4,CCOc1ccc(C2N(c3cc(OC)c(OC)c(OC)c3)C(=O)C2(F)F)cc1 (configuration not stated),92.3%
5,CCOc1ccccc1C(=O)/C=C/c1cc2ccccc2[nH]c1=O,-14.7% (active)
6,Cc1ccc(C2=N[C@H]3CCC[C@@H]3N(c3ccccc3)C(C(Cl)Cl)=N2)cc1,112%
7,COc1cc(/C=C/CO)cc(OC)c1O[C@@H]1O[C@H](CO)[C@@H](O)[C@H](O)[C@H]1O,77.2%
8,COc1ccc(C(=S)c2cc(OC)c(OC)c(OC)c2)cc1OC(=O)CCl,16%
9,O=C1CCC23OC(c4ccccc4N12)C(O)C(O)C3O (configuration not stated),104%
10,COc1cc(/C=C/C(=O)c2cccs2)ccc1OCc1ccc(Cl)nc1,100%
11,O=c1c2ccccc2oc2ccc(OCCCCCN3CCCCCC3)cc12,82.7%
12,C=C1C(=O)O[C@H]2[C@H]1CC/C(COC(=O)NCC(=O)Nc1ccc(OC)c(C(N)=O)c1O)=C\CC[C@@]1(C)O[C@@H]21,86.4%
13,COc1ccc(-c2[nH]c3ccccc3c2C=C(C#N)C#N)cc1,-7.34% (active)
14,COC(=O)/C=C/c1cc(OC(C)=O)c2c(c1)C(C(=O)OC)C(c1ccc(OC(C)=O)c(OC(C)=O)c1)O2 (configuration not stated),3.78% (active)
15,Nc1cc(N)c(S(=O)(=O)O)cc1N=Nc1cc([N+](=O)[O-])ccc1O,103%
16,CC1CCN(CCCCCOc2ccc3oc4ccccc4c(=O)c3c2)CC1,74.4%

row,Compound,growth
1,CCOC(=O)C1=C(C)n2nc(CC#N)c(C#N)c2NC1c1ccc(Cl)cc1 (configuration not stated),98.6%
2,Cc1cccc(C)c1NCc1nnc(-c2ccco2)o1,96.5%
3,COC(=O)/C=C1\SC(=Nc2cccc(Cl)c2)N(CCc2c[nH]c3ccccc23)C1=O,61.5%
4,CCO/C=N/S(=O)(=O)c1cc2c(cc1Cl)NC=NS2(=O)=O,106%
5,O=C(CN1N=C(c2ccc(F)cc2)CCC1=O)Nc1nccs1,84.1%
6,Nc1cc(N)nc(SCC(=O)O)n1,89.4%
7,CCOC(=O)NCCc1nc2c([nH]1)c(=O)n(C)c(=O)n2C,105%
8,CC1(c2ccccc2Cl)NC(=O)NC1=O (configuration not stated),94.9%
9,C=C1C(=O)O[C@H]2[C@H]1CC/C(COC(=O)n1ccnc1)=C\CC[C@@]1(C)O[C@@H]21,125%
10,O=C1NC(SCc2ccc(F)cc2)=N/C1=C/c1cccc(OCc2ccc(Cl)cc2)c1,-5.28% (active)
11,O=C(CCc1nnc2sc(OCc3ccccc3)nn12)c1nc2ccc([N+](=O)[O-])cc2[nH]1,111%
12,Nc1c(C(=O)Nc2ccccn2)sc2nc3c(cc12)CCCC3,48.3%
13,Cc1nnc(/N=C2\NC(=O)/C(=C/c3ccsc3)S2)s1,87.7%
14,Oc1c(CCl)cc(Cl)cc1Cc1cc(Cl)cc(Cc2cc(Cl)cc(CCl)c2O)c1O,-4.67% (active)
15,COc1ccc(C2N(c3cc(OC)c(OC)c(OC)c3)C(=O)C2(F)F)cc1F (configuration not stated),97.8%
16,COc1cc2c(cc1OC)C(Sc1ccc(Cl)cc1)c1c(nc(N)c(C#N)c1N)O2 (configuration not stated),66.4%

# Test system: CCRF-CEM leukemia
# Experiment: as above
# Conditions: 10 µM unless noted
row,Compound,growth
1,Cc1nc2sc(C(=O)Nc3cccc4ccccc34)c(N)c2cc1C(C)O (configuration not stated),9.13% (active)
2,N#Cc1c(-c2ccc(F)cc2)c(C#N)c2c(C#N)c(N)nn2c1N,104%
3,CCOc1ccc(C2N(c3cc(OC)c(OC)c(OC)c3)C(=O)C2(F)F)cc1 (configuration not stated),10.2%
4,CCOc1ccccc1C(=O)/C=C/c1cc2ccccc2[nH]c1=O,-0.719% (active)
5,Cc1ccc(C2=N[C@H]3CCC[C@@H]3N(c3ccccc3)C(C(Cl)Cl)=N2)cc1,96.4%
6,COc1cc(/C=C/CO)cc(OC)c1O[C@@H]1O[C@H](CO)[C@@H](O)[C@H](O)[C@H]1O,96.2%
7,COc1ccc(C(=S)c2cc(OC)c(OC)c(OC)c2)cc1OC(=O)CCl,14.3%
8,O=C1CCC23OC(c4ccccc4N12)C(O)C(O)C3O (configuration not stated),101%
9,COc1cc(/C=C/C(=O)c2cccs2)ccc1OCc1ccc(Cl)nc1,61.9%
10,O=c1c2ccccc2oc2ccc(OCCCCCN3CCCCCC3)cc12,82.5%
11,COc1ccc(-c2[nH]c3ccccc3c2C=C(C#N)C#N)cc1,-5.77% (active)
12,Nc1cc(N)c(S(=O)(=O)O)cc1N=Nc1cc([N+](=O)[O-])ccc1O,93.9%
13,CC1CCN(CCCCCOc2ccc3oc4ccccc4c(=O)c3c2)CC1,77.1%
14,CCOC(=O)C1=C(C)n2nc(CC#N)c(C#N)c2NC1c1ccc(Cl)cc1 (configuration not stated),96.4%
15,Cc1cccc(C)c1NCc1nnc(-c2ccco2)o1,91.4%
16,COC(=O)/C=C1\SC(=Nc2cccc(Cl)c2)N(CCc2c[nH]c3ccccc23)C1=O,5.03% (active)
17,CCO/C=N/S(=O)(=O)c1cc2c(cc1Cl)NC=NS2(=O)=O,95.7%
18,COc1ccc([C@H]2[C@@H](F)C(=O)N2c2cc(OC)c(OC)c(OC)c2)cc1F,13.2%
19,O=C(CN1N=C(c2ccc(F)cc2)CCC1=O)Nc1nccs1,94%
20,Nc1cc(N)nc(SCC(=O)O)n1,96.2%
21,CCOC(=O)NCCc1nc2c([nH]1)c(=O)n(C)c(=O)n2C,101%
22,CC1(c2ccccc2Cl)NC(=O)NC1=O (configuration not stated),101%
23,COc1ccccc1-c1ccc2nc(NC(=O)Nc3cc(C(F)(F)F)cc(C(F)(F)F)c3)sc2c1,0.889% (active)
24,O=C1NC(SCc2ccc(F)cc2)=N/C1=C/c1cccc(OCc2ccc(Cl)cc2)c1,54.8%
25,O=C(CCc1nnc2sc(OCc3ccccc3)nn12)c1nc2ccc([N+](=O)[O-])cc2[nH]1,104%
26,Nc1c(C(=O)Nc2ccccn2)sc2nc3c(cc12)CCCC3,36.9%
27,Cc1cc(Nc2nc(SCc3ccc(C(=O)Nc4ccc(F)cc4N)cc3)nn3cccc23)n[nH]1,9.8% (active)
28,Oc1c(CCl)cc(Cl)cc1Cc1cc(Cl)cc(Cc2cc(Cl)cc(CCl)c2O)c1O,13.5%
29,COc1ccc(C2N(c3cc(OC)c(OC)c(OC)c3)C(=O)C2(F)F)cc1F (configuration not stated),13%
30,COc1cc2c(cc1OC)C(Sc1ccc(Cl)cc1)c1c(nc(N)c(C#N)c1N)O2 (configuration not stated),-7.67% (active)
